Data reported in PubChem BioAssay AID1159580 (chemical genetic matrix, 2015).
Where “and” joins values, the source holds several entries; their conditions need not be identical. Equal entries are not always repeated. Out of some 5,500 compounds screened, about 2,000 (36%) were called active. Not shown: some 18% with an inconclusive outcome. No stated cut-off is given here; in the data, active means normalized growth mostly below about 0.91 (no sharp cut-off); inconclusive means no clear call, values can overlap the other calls; inactive means mostly above about 0.92. Some of the results follow.

Assay: chemical genetic growth profiling, strain panel (AID 1159580);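 further: tested at 20 µM; growth read once vehicle control cultures reached saturation at 30 °C; 1 = growth at the plate median or of vehicle wells; lower values mean less growth of the strain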
Details: S. cerevisiae deletion strains, growth OD

Measured: normalized growth

OC[C@H]1O[C@@H](O[C@H]2[C@H](O)[C@@H](O)[C@@H](O)O[C@@H]2CO)[C@H](O)[C@@H](O)[C@@H]1O
inactive: locus YAL013W, strain DEP1, active compounds read low 1.02 | locus YAL021C, strain ccr4, active compounds read low 1.01 | locus YAL026C, strain drs2, active compounds read low 1.01 | locus YAL030W, strain snc1, active compounds read low 1 | locus YBL061C, strain skt5, active compounds read low 1 | locus YBR009C, strain hhf1, active compounds read low 1.06 | locus YBR021W, strain FUR4, active compounds read low 1.04 | locus YBR023C, strain chs3, active compounds read low 1.01 | locus YBR171W, strain sec66, active compounds read low 0.996 | locus YBR229C, strain ROT2, active compounds read low 1 | locus YBR231C, strain swc5, active compounds read low 1 | locus YBR279W, strain paf1, active compounds read low 0.993 | locus YCL011C, strain gbp2, active compounds read low 1.02 | locus YCL016C, strain dcc1, active compounds read low 1.01 | locus YCL029C, strain bik1, active compounds read low 1.01 | locus YCL061C, strain MRC1, active compounds read low 1 | locus YCL069W, strain vba3, active compounds read low 1.01 | locus YCR088W, strain abp1, active compounds read low 0.997 | locus YDL005C, strain med2, active compounds read low 0.986 | locus YDL035C, strain GPR1, active compounds read low 1.04 | locus YDL040C, strain nat1, active compounds read low 0.994 | locus YDL074C, strain BRE1, active compounds read low 1.09 | locus YDL101C, strain DUN1, active compounds read low 1.01 | locus YDL134C, strain PPH21, active compounds read low 1.01 | locus YDL185W, strain tfp1, active compounds read low 1.02 | locus YDL192W, strain arf1, active compounds read low 1.03 | locus YDR001C, strain nth1, active compounds read low 0.999 | locus YDR069C, strain doa4, active compounds read low 0.981 | locus YDR101C, strain arx1, active compounds read low 1.02 | locus YDR137W, strain rgp1, active compounds read low 1.01 | locus YDR159W, strain sac3, active compounds read low 0.972 | locus YDR162C, strain NBP2, active compounds read low 1.02 | locus YDR195W, strain ref2 0.958 | locus YDR297W, strain sur2, active compounds read low 1 | locus YDR318W, strain mcm21, active compounds read low 0.994 | locus YDR334W, strain swr1, active compounds read low 0.996 | locus YDR335W, strain msn5, active compounds read low 1.01 | locus YDR388W, active compounds read low 1.02 | locus YDR392W, strain spt3, active compounds read low 0.957 | locus YDR502C, strain sam2, active compounds read low 0.992 | locus YEL003W, strain gim4, active compounds read low 1.02 | locus YEL037C, strain rad23, active compounds read low 1.01 | locus YEL061C, strain CIN8 (second series), active compounds read low 0.999 | locus YEL061C, strain CIN8, active compounds read low 1.01 | locus YER015W, strain faa2, active compounds read low 0.995 | locus YER016W, strain bim1, active compounds read low 1 | locus YER110C, active compounds read low 1.02 | locus YER111C, strain swi4, active compounds read low 1 | locus YER155C, strain BEM2 (second series), active compounds read low 0.987 | locus YER155C, strain BEM2, active compounds read low 1.02 | locus YER167W, strain BCK2, active compounds read low 1.01 | locus YFR010W, strain ubp6, active compounds read low 0.99 | locus YGL078C, strain dbp3, active compounds read low 1.03 | locus YGL086W, strain mad1, active compounds read low 1.04 | locus YGL167C, strain pmr1, active compounds read low 0.999 | locus YGL173C, strain kem1, active compounds read low 1 | locus YGL227W, strain vid30, active compounds read low 1 | locus YGL240W, strain doc1, active compounds read low 1.03 | locus YGL248W, strain PDE1, active compounds read low 1.01 | locus YGL253W, strain hxk2, active compounds read low 1.03 | locus YGR078C, strain PAC10, active compounds read low 1.03 | locus YGR135W, strain pre9, active compounds read low 1.02 | locus YGR252W, strain gcn5, active compounds read low 1 | locus YHR013C, strain ard1, active compounds read low 0.997 | locus YHR027C, strain rpn1, active compounds read low 1.02 | locus YHR030C, strain SLT2, active compounds read low 1.01 and 0.972 | locus YHR079C, strain IRE1 (second series), active compounds read low 1.01 | locus YHR079C, strain IRE1, active compounds read low 0.96 | locus YHR094C, strain hxt1, active compounds read low 1.05 | locus YHR129C, strain ARP1, active compounds read low 1.02 | locus YHR142W, strain chs7, active compounds read low 1.02 | locus YHR200W, strain rpn10, active compounds read low 1.02 | locus YIL066C, strain RNR3, active compounds read low 1.02 | locus YIL073C, strain SPO22, active compounds read low 1.12 | locus YIL125W, strain kgd1, active compounds read low 1.01 | locus YIR030C, strain dcg1, active compounds read low 1.01 | locus YJL092W, strain hpr5, active compounds read low 1.02 | locus YJL095W, strain BCK1 (second series), active compounds read low 0.995 | locus YJL095W, strain BCK1, active compounds read low 1.02 and 1.06 | locus YJL115W, strain asf1, active compounds read low 0.99 | locus YJL129C, strain trk1, active compounds read low 0.987 | locus YJL134W, strain LCB3, active compounds read low 1 | locus YJL154C, strain vps35, active compounds read low 0.991 | locus YJL164C, strain tpk1, active compounds read low 1.02 | locus YJL166W, strain qcr8, active compounds read low 1.03 | locus YJL168C, strain set2, active compounds read low 1.03 | locus YJL187C, strain SWE1 (second series), active compounds read low 1.02 | locus YJL187C, strain SWE1, active compounds read low 1 | locus YJR043C, strain POL32, active compounds read low 1.02 | locus YJR066W, strain TOR1, active compounds read low 0.921
